# Data taken from the supplement of paper PMC3334620.
# In all, about 33,000 sequences were measured (“E-score (-0.5 to 0.5)”: median about -0.017, highest 2% from about 0.3 on). The sample holds the highest values, similar sequences and a random draw of the others, so the mix is not that of the screen.
# Target: T1, Sut1 (UniProt P53032)
# T1 sequence: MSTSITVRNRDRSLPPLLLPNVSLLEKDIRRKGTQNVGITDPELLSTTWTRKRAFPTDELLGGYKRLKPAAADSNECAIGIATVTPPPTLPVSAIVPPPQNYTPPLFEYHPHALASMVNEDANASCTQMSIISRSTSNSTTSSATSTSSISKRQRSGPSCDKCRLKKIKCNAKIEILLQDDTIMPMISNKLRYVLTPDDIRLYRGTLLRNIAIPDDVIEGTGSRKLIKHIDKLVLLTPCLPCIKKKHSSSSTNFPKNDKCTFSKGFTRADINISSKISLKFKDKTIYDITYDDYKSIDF
# Test: PBM E-score (8-mer binding enrichment) (E-score (-0.5 to 0.5)); higher = stronger / more preferred TF binding
# Details: protein concentration: 200 nM; construct: GST-full length
# Experimental: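 Universal 'all 10-mer' protein binding microarrays (Agilent AMADID 015681) probed with GST-tagged S. cerevisiae TFs (full-length or DBD) made by in vitro transcription/translation (PURExpress), about 100-200 nM. Bound TF was detected with fluorescent anti-GST. Each ungapped 8-mer (which stands for itself and its reverse complement) is scored by the PBM enrichment score (E-score), a modified Wilcoxon-Mann-Whitney statistic from -0.5 to +0.5, computed with the Universal PBM Analysis Suite. Scale: above 0.35 generally sequence-specific binding.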
row,Sequence,PBM E-score
1,GTCATACA,0.226
2,CTTGTATA,0.166
3,AAACGGAC,0.147
4,ATGGCCTA,-0.0487
5,TATATTGA,0.332
6,CATCCACC,-0.0255
7,CAAGTCAG,-0.0539
8,ACCGGAGT,0.492
9,GATAACAA,0.205
10,CACCGTAC,0.0478
11,AAGGAGTA,0.0607
12,TAACCGTA,-0.0185
13,AACAATAC,0.0474
14,ATATGAGG,-0.0891
15,GCGATCCA,-0.121
16,CATGTGAC,-0.0811
17,ATATAGAG,0.0735
18,GCCCGGAC,0.328
19,ATCGATGG,-0.0596
20,TCACCGCA,-0.0955
21,GTTCCGGA,0.342
22,GTCGCAAA,0.131

row,Sequence,PBM E-score
1,TAAAAATA,0.249
2,GAATTATA,0.335
3,ACTCACAG,0.0594
4,GAAACTAA,0.00617
5,CATATATC,-0.0165
6,ACAGACAA,0.294
7,TAGTCCGA,0.48
8,CCCAAGGC,-0.0767
9,CTTATTTA,0.101
10,ATCCGATA,0.215
11,GCATTCGA,0.0434
12,GATTTGAA,0.142
13,ATTAATGA,0.267
14,GTCCGCAC,0.247
15,CGGACTAG,0.452
16,GGCAGCAA,-0.129
17,AGATGATA,0.175
18,ATTTAATA,0.265
19,AATGTGAG,0.13
20,CCCAAACA,0.00961
21,CCCGGACA,0.354
22,CGAGTATA,0.0489

row,Sequence,PBM E-score
1,AGCCGTGA,-0.0248
2,GACAACGA,0.104
3,CGACTTGA,0.06
4,CCTTCGAC,-0.232
5,AGACTTCA,-0.0862
6,GCGGAGAA,0.279
7,CAAGTCAC,-0.0175
8,AAAACAAA,0.312
9,AAATTTCA,0.00137
10,CTATTGAA,0.226
11,ATTAGATA,0.175
12,AGGGAGGG,-0.158
13,AGCCGGTC,-0.166
14,ATTATTTG,0.319
15,CTTATAAA,0.181
16,CGAAAACC,0.0693
17,CAGGCTCA,-0.214
18,CCGGAGAC,0.328
19,CACCGTTA,0.0406
20,AATCCGGT,0.258
21,GTATACAC,-0.0284
22,GACTCATA,0.0779

row,Sequence,PBM E-score
1,ATTTCGAA,0.313
2,ATCCGAAA,0.272
3,ATACATTA,0.234
4,GCTCCGCC,0.0486
5,CCAAATCC,0.0309
6,CCTTGAAG,-0.0873
7,TTATTAAA,0.273
8,TGTTATAA,0.299
9,GCGGAGGA,-0.161
10,TACTATAA,0.306
11,ATCCGGGC,0.127
12,GGAAGAGA,0.0239
13,CGCCCGGA,0.361
14,TGGCAGAA,-0.0838
15,ATACGGAC,0.374
16,CCTTCAGA,-0.0889
17,AGACGGCT,-0.121
18,ATCGCTGC,-0.111
19,GATACTAA,0.141
20,ACACAACA,0.128
21,CTAACTAA,0.142
